Results published in PubChem BioAssay (Tox21).
Records with an inconclusive call do not appear. Active and inactive are the calls of the source. Unless noted, calls follow the shape of the dose curve; as a rule, active = well fitted curve in the direction sought with a large enough effect in the repeat runs; inconclusive = weak or mixed curves; inactive = no such curve, though single readings can be large; an effect the other way counts as inactive or inconclusive.

Legend:
[1] = qHTS assay to identify aromatase inhibitors - cell viability counter screen (AID 743084);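 also: cells stimulated with testosterone during compound exposure; nearly all actives have a fitted effect of over 55% in size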
[2] = target: Aryl hydrocarbon receptor (Homo sapiens) (UniProt P35869); assay: qHTS assay to identify small molecule that activate the aryl hydrocarbon receptor (AhR) signaling pathway (AID 743085);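 also: HG2L7.5c1 human HepG2 liver cells with stably integrated DRE-driven firefly reporter; series mostly up to about 70 µM; nearly all actives have a fitted effect of over 15% in size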
Sequence of Aryl hydrocarbon receptor (Homo sapiens) (P35869 whole entry, looked up): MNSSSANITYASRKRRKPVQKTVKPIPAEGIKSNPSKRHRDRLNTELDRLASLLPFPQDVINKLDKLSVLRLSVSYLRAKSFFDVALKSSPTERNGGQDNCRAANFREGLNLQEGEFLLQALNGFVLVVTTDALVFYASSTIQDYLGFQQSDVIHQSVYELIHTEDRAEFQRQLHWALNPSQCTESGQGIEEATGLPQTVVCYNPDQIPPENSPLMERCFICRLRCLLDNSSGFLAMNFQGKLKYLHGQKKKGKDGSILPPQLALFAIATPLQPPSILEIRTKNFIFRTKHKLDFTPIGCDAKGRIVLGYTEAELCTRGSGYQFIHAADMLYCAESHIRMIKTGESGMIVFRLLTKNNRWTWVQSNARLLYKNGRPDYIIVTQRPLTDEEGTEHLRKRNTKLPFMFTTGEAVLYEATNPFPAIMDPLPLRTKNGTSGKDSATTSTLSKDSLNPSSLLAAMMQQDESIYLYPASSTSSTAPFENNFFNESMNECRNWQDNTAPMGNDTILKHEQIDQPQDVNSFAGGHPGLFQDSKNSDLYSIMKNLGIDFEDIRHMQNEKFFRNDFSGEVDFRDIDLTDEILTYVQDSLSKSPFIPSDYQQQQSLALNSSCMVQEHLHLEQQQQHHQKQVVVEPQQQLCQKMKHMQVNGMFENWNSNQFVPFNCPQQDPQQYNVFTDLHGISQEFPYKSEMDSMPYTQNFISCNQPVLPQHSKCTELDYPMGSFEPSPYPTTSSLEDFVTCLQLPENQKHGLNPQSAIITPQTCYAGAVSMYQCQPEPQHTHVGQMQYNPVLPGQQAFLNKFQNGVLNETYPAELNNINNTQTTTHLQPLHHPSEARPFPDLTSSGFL
Method in brief: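 HepG2 cells (HG2L7.5c1) stably carrying a firefly luciferase reporter driven by 20 dioxin responsive elements were exposed to compound for 24 h at 37C after a 5 h settling period; luminescence rise (ONE-Glo) indicated activation.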

[3] = qHTS assay to identify small molecule that activate the aryl hydrocarbon receptor (AhR) signaling pathway - cell viability counter screen (AID 743086);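 also: HepG2 liver cells carrying the AhR DRE luciferase reporter; series mostly up to about 70 µM; nearly all actives have a fitted effect of over 45% in size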
Method in brief: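 HepG2-AhR-luc (HG2L7.5c1) cells, 4000/well, were preincubated 5 h at 37C, exposed to compound in qHTS format for 24 hr at 37C, then given CellTiter-Fluor for 30 min; viability was read as fluorescence in the reporter wells.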

[4] = target: Peroxisome proliferator-activated receptor gamma (Homo sapiens) (UniProt P37231); assay: qHTS assay to identify small molecule agonists of the peroxisome proliferator-activated receptor gamma (PPARg) signaling pathway (AID 743094; active = well fitted activation curve with a large enough effect in the signal ratio in the repeat runs, not every such curve was filed as active; the % refers to the signal ratio)
Sequence of Peroxisome proliferator-activated receptor gamma (Homo sapiens) (P37231 whole entry, looked up): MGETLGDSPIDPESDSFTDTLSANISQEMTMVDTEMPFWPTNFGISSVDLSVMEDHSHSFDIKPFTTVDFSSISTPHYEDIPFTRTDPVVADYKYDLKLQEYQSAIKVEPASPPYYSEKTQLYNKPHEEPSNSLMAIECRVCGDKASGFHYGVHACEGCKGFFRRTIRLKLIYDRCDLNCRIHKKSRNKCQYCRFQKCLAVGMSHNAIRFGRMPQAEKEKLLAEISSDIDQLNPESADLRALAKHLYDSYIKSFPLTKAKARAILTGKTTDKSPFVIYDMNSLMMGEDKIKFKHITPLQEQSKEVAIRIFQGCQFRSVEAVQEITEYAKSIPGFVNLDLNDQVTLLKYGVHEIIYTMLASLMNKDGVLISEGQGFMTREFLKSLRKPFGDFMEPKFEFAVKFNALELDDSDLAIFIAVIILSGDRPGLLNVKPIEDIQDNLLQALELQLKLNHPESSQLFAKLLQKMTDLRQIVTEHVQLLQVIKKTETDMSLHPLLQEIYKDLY
Method in brief: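 Cells from the PPARg UAS-bla HEK293H line are plated and incubated 5 h at 37C. Compounds in DMSO are pinned in and left 17 h at 37C. LiveBLAzer B/G substrate is then added for 1 h at room temperature before fluorescence is measured.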

[5] = target: Peroxisome proliferator-activated receptor gamma (Homo sapiens) (UniProt P37231); assay: qHTS assay to identify small molecule antagonists of the peroxisome proliferator-activated receptor gamma (PPARg) signaling pathway (AID 743191; calls by dose curve; also: series mostly up to about 63 µM; nearly all actives have a fitted effect of over 30% in size)
Method in brief: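 GeneBLAzer PPARg UAS-bla HEK293H cells carrying a UAS-driven beta-lactamase reporter were plated at 3000 cells/well, preincubated 5 h at 37C, then given compound for 17 h at 37C; LiveBLAzer B/G FRET substrate was read after 1 h at room temperature.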

[6] = qHTS assay to identify small molecule antagonists of the peroxisome proliferator-activated receptor gamma (PPARg) signaling pathway - cell viability counter screen (AID 743194); also: nearly all actives have a fitted effect of over 55% in size
Method in brief: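 PPARg-UAS-bla HEK293H cells were plated, rested 5 h at 37 C, then treated with compounds plus rosiglitazone (50 nM final) for 17 h at 37 C; viability was then read by CellTiter-Glo luminescence after 30 min at room temperature.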

[7] = qHTS assay for small molecule agonists of the antioxidant response element (ARE) signaling pathway (AID 743202; active = well fitted activation curve with a large enough effect in the signal ratio in the repeat runs, not every such curve was filed as active; the % refers to the signal ratio)
Method in brief: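 Steps: seed ARE-bla HepG2 cells (2,000/well); incubate 5 h at 37 C; add compounds by pin tool; incubate 16 h at 37 C; add FRET substrate; read fluorescence after 2 h at RT.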

[8] = qHTS assay for small molecule agonists of the antioxidant response element (ARE) signaling pathway - cell viability counter screen (AID 743203; calls by dose curve; also: nearly all actives have a fitted effect of over 55% in size)
Method in brief: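 Cytotoxicity was tested in parallel with the ARE reporter screen. ARE-bla HepG2 cells were exposed to compounds for 16 hrs, and viability was taken from CellTiter-Glo luminescence.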

[9] = qHTS assay for small molecule activators of the heat shock response signaling pathway (AID 743210; active = well fitted activation curve with a large enough effect in the signal ratio in the repeat runs, with a control signal flat, not every such curve was filed as active; the % refers to the signal ratio;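 also: HeLa cells with beta-lactamase reporter driven by heat shock elements; series mostly up to about 63 µM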)
Method in brief: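 Activation of heat shock element-controlled beta-lactamase expression is measured in HeLa cells by LiveBLAzer FRET fluorescence, with compound exposure lasting 5 h at 37 C and substrate loading 2.5 h at room temperature.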

[10] = qHTS assay to identify small molecule agonists of the peroxisome proliferator-activated receptor delta (PPARd) signaling pathway - cell viability counter screen (AID 743211); also: nearly all actives have a fitted effect of over 55% in size
Method in brief: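 PPARd-bla HEK293H cells (UAS-beta-lactamase reporter) were treated with compounds for 17 h at 37 C. Viability was then read in the same wells by CellTiter-Glo luminescence after 30 min at room temperature.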

[11] = qHTS assay to identify small molecule antagonists of the peroxisome proliferator-activated receptor delta (PPARd) signaling pathway - cell viability counter screen (AID 743213); also: nearly all actives have a fitted effect of over 50% in size
Method in brief: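 PPARd-bla HEK293H cells (3000/well) got compound plus 300 nM L165041 agonist for 17 h at 37 C. Viability in the same wells came from CellTiter-Glo luminescence after 30 min at room temperature.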

[12] = qHTS assay to identify small molecule agonists of the farnesoid-X-receptor (FXR) signaling pathway - cell viability counter screen (AID 743218); also: nearly all actives have a fitted effect of over 45% in size
Method in brief: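 Cells were seeded, left 5 h at 37 C and 5% CO2, then dosed with compound in DMSO for 16 h. After the beta-lactamase FRET read, CellTiter-Glo was added and luminescence measured 30 min later.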

[13] = qHTS assay to identify small molecule antagonists of the farnesoid-X-receptor (FXR) signaling pathway - cell viability counter screen (AID 743221; active = well fitted cell-killing curve with a large enough effect in the repeat runs, not every such curve was filed as active; also: nearly all actives have a fitted effect of over 50% in size)
Method in brief: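 FXR-UAS-bla HEK 293T cells were treated with test compounds plus chenodeoxycholic acid (50 uM final) for 16 h at 37 C. Cell viability in the same wells was then read as CellTiter-Glo luminescence after 30 min at room temperature.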

[14] = target: Vitamin D3 receptor (Homo sapiens) (UniProt P11473); assay: qHTS assay to identify small molecule agonists of the vitamin D receptor (VDR) signaling pathway (AID 743222; calls by dose curve)
Sequence of Vitamin D3 receptor (Homo sapiens) (P11473 whole entry, looked up): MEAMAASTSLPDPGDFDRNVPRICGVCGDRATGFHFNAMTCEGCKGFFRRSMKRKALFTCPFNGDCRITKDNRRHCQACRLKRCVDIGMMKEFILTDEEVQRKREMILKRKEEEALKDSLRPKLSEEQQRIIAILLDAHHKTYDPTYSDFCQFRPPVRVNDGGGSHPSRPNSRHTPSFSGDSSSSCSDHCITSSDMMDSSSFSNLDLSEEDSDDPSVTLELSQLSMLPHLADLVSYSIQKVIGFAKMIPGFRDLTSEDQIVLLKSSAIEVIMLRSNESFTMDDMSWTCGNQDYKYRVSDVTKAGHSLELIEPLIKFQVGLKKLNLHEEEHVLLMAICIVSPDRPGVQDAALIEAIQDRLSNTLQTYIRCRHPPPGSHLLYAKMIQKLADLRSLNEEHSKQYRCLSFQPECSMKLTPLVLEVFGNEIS
Method in brief: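 Cells carrying a VDR-driven beta-lactamase reporter are seeded at 2,000 per well and rested 4 h. Compounds in DMSO are added for 16 h at 37C, and FRET substrate fluorescence is measured after 2 h at room temperature.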

[15] = target: Vitamin D3 receptor (Homo sapiens) (UniProt P11473); assay: qHTS assay to identify small molecule antagonists of the vitamin D receptor (VDR) signaling pathway (AID 743223; active = well fitted inhibition curve with a large enough effect in the signal ratio in the repeat runs, not every such curve was filed as active; the % refers to the signal ratio)
Method in brief: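 VDR-bla cells were plated, incubated 4 h at 37C, then given compound and 1alpha,25-dihydroxyvitamin D3 (3 nM final). After 16 h at 37C, LiveBLAzer B/G FRET substrate was added for 2 h at room temperature and fluorescence read.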

[16] = qHTS assay for small molecule activators of the heat shock response signaling pathway - cell viability counter screen (AID 743209); also: nearly all actives have a fitted effect of over 50% in size
Method in brief: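 Cytotoxicity counter screen run in parallel with the HSE beta-lactamase reporter, using the same wells. HeLa HSE-bla cells received compound for 5 h at 37 C; ATP-based CellTiter-Glo luminescence was measured after 30 min at room temperature.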

[17] = target: Peroxisome proliferator-activated receptor delta (Homo sapiens) (UniProt Q03181); assay: qHTS assay to identify small molecule agonists of the peroxisome proliferator-activated receptor delta (PPARd) signaling pathway (AID 743212; calls by dose curve)
Sequence of Peroxisome proliferator-activated receptor delta (Homo sapiens) (Q03181 whole entry, looked up): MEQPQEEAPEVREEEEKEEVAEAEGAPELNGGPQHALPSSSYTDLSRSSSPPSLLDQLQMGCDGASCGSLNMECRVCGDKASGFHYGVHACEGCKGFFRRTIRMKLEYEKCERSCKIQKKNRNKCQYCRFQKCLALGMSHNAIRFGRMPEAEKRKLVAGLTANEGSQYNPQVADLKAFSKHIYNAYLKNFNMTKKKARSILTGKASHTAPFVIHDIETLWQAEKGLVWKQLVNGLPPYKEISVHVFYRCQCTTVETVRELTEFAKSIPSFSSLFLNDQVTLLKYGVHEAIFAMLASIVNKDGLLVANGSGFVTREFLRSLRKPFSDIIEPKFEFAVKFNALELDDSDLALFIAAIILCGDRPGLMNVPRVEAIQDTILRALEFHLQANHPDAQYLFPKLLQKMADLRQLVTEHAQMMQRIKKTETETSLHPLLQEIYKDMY
Method in brief: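 Cells expressing a UAS-driven beta-lactamase reporter (PPARd-bla HEK293H) were given test compounds after a 5 h settle and kept at 37 C. Reporter activity was then measured as FRET fluorescence using LiveBLAzer B/G substrate.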

[18] = target: Peroxisome proliferator-activated receptor delta (Homo sapiens) (UniProt Q03181); assay: qHTS assay to identify small molecule antagonists of the peroxisome proliferator-activated receptor delta (PPARd) signaling pathway (AID 743215; active = well fitted inhibition curve with a large enough effect in the signal ratio in the repeat runs, not every such curve was filed as active; the % refers to the signal ratio;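 also: cells stimulated with agonist L165041 at 300 nM final during compound exposure; series mostly up to about 62 µM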)
Method in brief: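 Cells: HEK293H with a UAS-driven beta-lactamase reporter responsive to PPARd. Compounds were co-added with L165041 (300 nM, final) and incubated 17 h at 37 C before a 2 h room-temperature FRET substrate step and fluorescence reading.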

[19] = target: Bile acid receptor (Homo sapiens) (UniProt Q96RI1); assay: qHTS assay to identify small molecule antagonists of the farnesoid-X-receptor (FXR) signaling pathway (AID 743217; active = well fitted inhibition curve with a large enough effect in the signal ratio in the repeat runs, not every such curve was filed as active; the % refers to the signal ratio)
Sequence of Bile acid receptor (Homo sapiens) (Q96RI1 whole entry, looked up): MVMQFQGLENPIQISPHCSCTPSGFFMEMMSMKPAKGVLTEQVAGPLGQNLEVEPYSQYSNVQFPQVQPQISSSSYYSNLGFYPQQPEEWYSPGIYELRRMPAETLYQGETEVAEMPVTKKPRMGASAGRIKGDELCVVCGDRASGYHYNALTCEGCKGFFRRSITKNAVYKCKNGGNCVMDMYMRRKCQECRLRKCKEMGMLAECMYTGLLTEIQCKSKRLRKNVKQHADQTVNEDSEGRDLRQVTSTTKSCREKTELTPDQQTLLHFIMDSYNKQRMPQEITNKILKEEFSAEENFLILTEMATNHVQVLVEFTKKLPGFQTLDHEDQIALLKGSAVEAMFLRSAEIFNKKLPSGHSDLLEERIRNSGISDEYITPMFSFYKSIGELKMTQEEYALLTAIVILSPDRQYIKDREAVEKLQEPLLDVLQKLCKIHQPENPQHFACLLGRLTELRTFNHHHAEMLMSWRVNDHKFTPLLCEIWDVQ
Method in brief: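 Cells carrying a UAS-driven beta-lactamase reporter (GeneBLAzer FXR-UAS-bla HEK 293T) were plated and rested 5 h at 37 °C. Compounds in DMSO were added alongside chenodeoxycholic acid agonist at 50 uM final and left 16 h at 37 °C before FRET substrate readout.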

[20] = target: Bile acid receptor (Homo sapiens) (UniProt Q96RI1); assay: qHTS assay to identify small molecule agonists of the farnesoid-X-receptor (FXR) signaling pathway (AID 743220; active = well fitted activation curve with a large enough effect in the signal ratio in the repeat runs, not every such curve was filed as active; the % refers to the signal ratio)
Method in brief: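 FXR-UAS-bla HEK 293T cells carrying a UAS-driven beta-lactamase reporter were plated for 5 h at 37C/5% CO2, then exposed to DMSO-dissolved Tox21 10K compounds for 16 h at 37C. A LiveBLAzer B/G FRET substrate was loaded for 2 h at room temperature before fluorescence reading.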

Measured: Potency

OC[C@H]1O[C@@H]2O[C@H]3[C@H](O)[C@@H](O)[C@@H](O[C@H]4[C@H](O)[C@@H](O)[C@@H](O[C@H]5[C@H](O)[C@@H](O)[C@@H](O[C@H]6[C@H](O)[C@@H](O)[C@@H](O[C@H]7[C@H](O)[C@@H](O)[C@@H](O[C@H]1[C@H](O)[C@H]2O)O[C@@H]7CO)O[C@@H]6CO)O[C@@H]5CO)O[C@@H]4CO)O[C@@H]3CO
not listed: [16] | [17] | [18] | [19] | [20]
inactive: all other assays above

NC[C@H](O)c1ccc(O)c(O)c1
not listed: [7] | [14] | [15] | [17] | [18] | [19] | [20]
inactive: all other assays above

O=C(O)CCCC(=O)O
not listed: [14] | [15] | [19] | [20]
inactive: all other assays above

c1ccc2c(c1)[nH]c1ccccc12
not listed: [14] | [15] | [16] | [19] | [20]
inactive: all other assays above

Cc1ccc(C(C)(C)C)cc1
not listed: [19] | [20]
inactive: all other assays above

COC(=O)CC(=O)OC
not listed: [19] | [20]
inactive: all other assays above

C=CC(C)(O)CCC=C(C)C (centres undefined)
not listed: [17] | [18]
inactive: all other assays above

C=CCCCCCCCCCC
not listed: [14] | [15] | [19] | [20]
inactive: all other assays above
